Compound activity (PubChem)
Rows were chosen to be rich in hits. Some 0.87% of all compounds tested hit in one or more screens of this group.
EPAC1 antagonist – blocks human EPAC1 exchange factor. O95398. EPAC1 GEF assay, Rap1b-BODIPY-GDP exchange fluorescence. Potency, µM (highest dose often 115 µM), without a hit: at the highest dose activity change, negative = inhibition, hits mostly inhibitors. hit rate 0.14% among 360,000. AID 720709;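 note: potency is the fitted concentration of half-maximal effect; plate controls were vehicle for no effect and positive control for full effect; nearly all actives have a fitted effect of over 50% in size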
EPAC1 agonist – agonists of human EPAC1. EPAC1 agonist qHTS, biochemical assay; response scale: 100% = response to 6.5 mM cAMP. Potency, µM (doses to about 154 µM), inactives show top-dose activation, actives largely listed as activators. hit rate 0.073% among 360,000; note: potency is the fitted concentration of half-maximal effect; nearly all actives have a fitted effect of over 60% in size
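Nucleotide exchange assay: 100 nM EPAC1 with 250 nM Rap1B loaded with BODIPY-GDP and 50 uM GDP, room temperature. Fluorescence (480/540 nm) read every 5 min for 30 min; signal change normalized to 6.5 mM cAMP as full agonist.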
EPAC2 antagonist – EPAC2 (human) antagonism; Q8WZA2; EPAC2 GEF exchange of Rap1B-BODIPY-GDP, fluorescence; Potency, µM (titrated, usually from 114 µM), for the others: at the top dose activity, negative = inhibition, actives largely listed as inhibitors; hit rate 0.18% among 360,000; AID 720708; note: potency is the fitted concentration of half-maximal effect; % is set by controls: 0 for no effect and ±100 for the full control effect; nearly all actives have a fitted effect of over 45% in size
FBPA coupling cs – counter-screen for Giardia aldolase inhibitors: coupling enzyme system; coupling enzyme system counterscreen, AmpLite Red fluorescence; activity change, negative = inhibition, % at 58.2 µM, hits read low; hit rate 0.67% among 290,000; AID 2472; in the data active = activity change below about -30%; note: % is set by controls: 0 for no effect and ±100 for the full control effect
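Coupling enzymes only (glyceraldehyde-3-phosphate) + compound, at 57.5 uM final, 10 min RT; add substrate/coupling/AmpLite Red mix, 20 min RT; fluorescence ex 525/em 598 nm. Actives flag coupling-system interference.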
EPAC2 ag – agonists of human EPAC2 (RAPGEF4); Q8WZA2; EPAC2 activation, biochemical qHTS; response scale: 100% = 6.5 mM cAMP response; Potency, µM (series often up to 154 µM), inactives show at the highest dose activation, hits mostly activators; hit rate 0.079% among 360,000; AID 720711; note: potency is the fitted concentration of half-maximal effect; nearly all actives have a fitted effect of over 50% in size
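Setup: EPAC2 100 nM, labeled Rap1B complex 250 nM, free GDP 50 uM. Compound titrations pinned in, brief spin, 5 min room temperature incubation. Kinetic fluorescence read over 30 min, normalized to 6.5 mM cAMP.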
USP1-UAF1 inh – blocks the human USP1/UAF1 deubiquitinase complex; O94782; recombinant USP1/UAF1, Ub-Rhodamine cleavage fluorescence; Potency, µM (top dose mostly 57.1 µM), for inactives: top-dose activity change, negative = inhibition, usual class: inhibitors; hit rate 0.23% among 390,000; note: potency is the fitted concentration of half-maximal effect; % is set by controls: 0 for no effect and ±100 for the full control effect; nearly all actives have a fitted effect of over 60% in size
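USP1/UAF1 complex at 1 nM was preincubated with compound for 15 min at room temperature, then Ub-Rho substrate (150nM final) was added. Fluorescence (480/540 nm) was read kinetically, 6 reads every 60 seconds.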
Starred values were filed as active, the others as inactive. Unless noted, calls come from the whole dose curve; as a rule, active = well fitted curve in the direction sought with a large enough effect; inconclusive = small, poorly fitted or top-dose-only effect, or another doubt; inactive = no such curve, though single readings can be large; an effect the other way counts as inactive or inconclusive.

For CCOC(=O)C1=CNS(=O)(=O)NC1c1ccc(C(=O)OC)cc1 (stereo not given) the results were EPAC1 antagonist 5.7%, EPAC1 agonist -15.0%, EPAC2 antagonist 10.6%, EPAC2 ag 9.0% and USP1-UAF1 inh -18.2%.
For C1=C(c2ccc(-c3ccccc3)cc2)Nc2ncnn2C1c1ccco1 (stereo not given) the results were EPAC1 antagonist 11.1%, EPAC1 agonist 89.1µM*, EPAC2 antagonist 116.0%, FBPA coupling cs 6.3, EPAC2 ag 100µM* and USP1-UAF1 inh 14.1µM*.
Oc1ccc(C=Nc2cccc3ncccc23)c(O)c1 was read as EPAC1 antagonist 1.4%, EPAC1 agonist 7.7%, EPAC2 antagonist 3.5%, FBPA coupling cs -37.2*, EPAC2 ag 15.7% and USP1-UAF1 inh -8.8%.
N#CCc1nn2c3c(cnc2c1C#N)C(=O)CCC3 was read as EPAC1 antagonist -2.2%, EPAC1 agonist 4.5%, EPAC2 antagonist 5.5%, FBPA coupling cs -32.5*, EPAC2 ag 8.3% and USP1-UAF1 inh inconclusive.
Screening CCc1ccc(S(=O)(=O)/N=C2/C=C(Sc3ncn[nH]3)C(=O)c3ccccc32)cc1 returned EPAC1 antagonist inconclusive, EPAC1 agonist 0.7%, EPAC2 antagonist 39.8µM*, FBPA coupling cs -57.6*, EPAC2 ag 9.8% and USP1-UAF1 inh 1.78µM*.
Screening CC(C)Cc1nn2c(=O)cc(COC(=O)CNC(=O)c3ccc(C(C)(C)C)cc3)nc2s1 returned USP1-UAF1 inh -2.3%.
`C[C@H]1CN([C@@H](C)CO)S(=O)(=O)c2ccc(Br)cc2O[C@@H]1CN(C)C(=O)Cc1ccccc1` gave EPAC1 antagonist 2.8%, EPAC1 agonist -4.6%, EPAC2 antagonist 0.9%, EPAC2 ag 1.2% and USP1-UAF1 inh 0.7%.
`Cc1c(C)c2c(c(C)c1O)CC[C@@](C)(C(=O)O)O2` gave FBPA coupling cs -34.1*.
COc1ccc(NC2=NC(=S)N(c3ccccc3C)C23CCCCC3)cc1 was read as EPAC1 antagonist 5.0%, EPAC1 agonist -5.1%, EPAC2 antagonist 9.3%, FBPA coupling cs -2.0, EPAC2 ag 5.2% and USP1-UAF1 inh -23.3%.
Screening CCN1C(=O)C(C)C=C(C)C=C1C (stereo not given) returned EPAC1 antagonist 15.2%, EPAC1 agonist 5.3%, EPAC2 antagonist 5.2%, EPAC2 ag 2.2% and USP1-UAF1 inh -24.7%.
For CC1=C(CC(=O)c2ccccc2)C(=O)c2ccccc2C1=O the results were EPAC1 antagonist -16.9%, EPAC1 agonist 18.2%, EPAC2 antagonist 2.1%, FBPA coupling cs -35.6*, EPAC2 ag 15.3% and USP1-UAF1 inh -23.4%.
`Cc1ccccc1C(=O)N(C)[C@H]1C[C@H]2c3[nH]c4ccccc4c3CCN2C[C@H]1[C@H](C)O` gave EPAC1 antagonist 15.4%, EPAC1 agonist 4.3%, EPAC2 antagonist 2.1% and EPAC2 ag -3.0%.
`CSC1=NSC2=NC(=O)/C(=C\c3cccs3)C(=N)N12` gave EPAC1 antagonist 4.0%, EPAC1 agonist -1.8%, EPAC2 antagonist -3.7%, FBPA coupling cs -0.6, EPAC2 ag -4.2% and USP1-UAF1 inh -8.0%.
O=C(CSc1nc(-c2ccccc2)nc2ccccc12)Nc1cccc(C(=O)O)c1 was read as EPAC1 antagonist -22.8%, EPAC1 agonist -6.3%, EPAC2 antagonist -1.9%, FBPA coupling cs 14.3, EPAC2 ag 0.1% and USP1-UAF1 inh -12.0%.
Screening Cn1c(=O)c(N)c2c3c(c(Br)ccc31)C(=O)c1ccccc1-2 returned EPAC1 antagonist 30.5%, EPAC1 agonist 112µM*, EPAC2 antagonist 29.7%, FBPA coupling cs -1.0, EPAC2 ag inconclusive and USP1-UAF1 inh 243.7%.
O=C(CN1C(=O)/C(=C2/SC(=S)N(CCS(=O)(=O)O)C2=O)c2ccccc21)Nc1cccc(C(F)(F)F)c1 was read as EPAC1 antagonist 39.8µM*, EPAC1 agonist -0.4%, EPAC2 antagonist 56.2µM*, EPAC2 ag -5.6% and USP1-UAF1 inh -4.9%.
For CC(=O)N(C)C1=C(O)c2ccccc2C(=O)C1=O the results were EPAC1 antagonist -10.2%, EPAC1 agonist 5.3%, EPAC2 antagonist -10.0%, EPAC2 ag 8.0% and USP1-UAF1 inh inconclusive.
Screening C=CCn1c(N)c(C(=O)Nc2cccc(C)c2)c2nc3ccccc3nc21 returned EPAC1 antagonist -4.4%, EPAC1 agonist 14.5%, EPAC2 antagonist -5.2%, FBPA coupling cs -33.8*, EPAC2 ag 14.8% and USP1-UAF1 inh inconclusive.
`C=CCn1c(N)c(C(=O)Nc2ccc(C)c(C)c2)c2nc3ccccc3nc21` gave EPAC1 antagonist -0.9%, EPAC1 agonist -1.4%, EPAC2 antagonist 1.0%, FBPA coupling cs 5.2, EPAC2 ag -17.1% and USP1-UAF1 inh -16.9%.
`O=C(Cc1ccsc1)NCc1ccccc1F` gave EPAC1 antagonist -12.8%, EPAC1 agonist -8.1%, EPAC2 antagonist 0.8%, EPAC2 ag 8.6% and USP1-UAF1 inh -18.9%.
For CCOC(=O)C1=CN(C)CCC1=O the results were EPAC1 antagonist -11.3%, EPAC1 agonist -15.0%, EPAC2 antagonist -4.0%, EPAC2 ag 8.5% and USP1-UAF1 inh -17.5%.
`CN(N=Nc1ccc([N+](=O)[O-])cc1)c1ccccc1` gave EPAC1 antagonist 79.4µM*, EPAC1 agonist -793.2%, EPAC2 antagonist 347.4%, FBPA coupling cs 2.4, EPAC2 ag 100µM* and USP1-UAF1 inh inconclusive.
`COCCNC(=O)C1CCCN(C(=O)c2ccc(C(F)(F)F)nc2C)CC1` (stereo not given) gave EPAC1 antagonist 8.9%, EPAC1 agonist -4.3%, EPAC2 antagonist 0.9% and EPAC2 ag -3.4%.
For COc1ccc2nc(NNC(=O)c3cc(=O)c4ccccc4o3)sc2c1 the results were EPAC1 antagonist -4.5%, EPAC1 agonist -7.7%, EPAC2 antagonist -6.9%, FBPA coupling cs -3.2, EPAC2 ag -2.2% and USP1-UAF1 inh 28.2µM*.
`O/C=c1\ccc2cccc3nc(C(F)(F)F)nc1c23` gave EPAC1 antagonist 18.2%, EPAC1 agonist 89.1µM*, EPAC2 antagonist 82.1%, FBPA coupling cs -13.0, EPAC2 ag inconclusive and USP1-UAF1 inh 22.4µM*.
COc1ccc(CNC(=O)C2Cc3c(-c4cccc(F)c4)ccnc3O2)cc1OC (stereo not given) was read as EPAC1 antagonist -10.5%, EPAC1 agonist -14.3%, EPAC2 antagonist -3.6% and EPAC2 ag 15.8%.
